Source: PubChem
An excerpt weighted towards active compounds, which were near 4% of everything screened.
Anthrax LF inh2: blocks Bacillus anthracis lethal factor protease. inhibition, % at 10 µM. multiplex microsphere protease cleavage assay, LF. hit rate 0.12% among 360,000; further: plate controls were buffer without enzyme for full effect and enzyme alone for no effect
Target sequence (P15917 whole entry, looked up): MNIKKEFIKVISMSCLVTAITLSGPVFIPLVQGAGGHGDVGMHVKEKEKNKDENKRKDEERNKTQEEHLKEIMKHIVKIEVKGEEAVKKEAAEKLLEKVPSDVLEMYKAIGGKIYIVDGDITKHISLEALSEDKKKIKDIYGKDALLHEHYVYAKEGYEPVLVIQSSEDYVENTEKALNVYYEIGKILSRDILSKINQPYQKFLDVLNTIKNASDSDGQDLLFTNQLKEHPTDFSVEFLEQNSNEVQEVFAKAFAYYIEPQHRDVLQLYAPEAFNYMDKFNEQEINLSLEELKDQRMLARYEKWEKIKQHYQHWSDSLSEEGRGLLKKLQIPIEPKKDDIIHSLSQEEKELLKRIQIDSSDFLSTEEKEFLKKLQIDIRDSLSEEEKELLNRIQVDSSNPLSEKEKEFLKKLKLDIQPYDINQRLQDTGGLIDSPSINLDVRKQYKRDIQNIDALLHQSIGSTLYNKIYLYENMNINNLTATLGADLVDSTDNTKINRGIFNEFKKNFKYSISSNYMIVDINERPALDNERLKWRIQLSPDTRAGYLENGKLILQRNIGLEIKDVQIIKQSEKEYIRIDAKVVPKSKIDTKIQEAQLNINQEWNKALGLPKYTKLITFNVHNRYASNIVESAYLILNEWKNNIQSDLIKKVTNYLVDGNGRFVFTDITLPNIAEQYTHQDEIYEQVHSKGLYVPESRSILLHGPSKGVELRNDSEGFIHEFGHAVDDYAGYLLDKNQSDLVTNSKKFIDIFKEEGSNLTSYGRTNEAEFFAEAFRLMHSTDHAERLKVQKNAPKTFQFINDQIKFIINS
MazEF act: activators of E. coli MazEF toxin-antitoxin RNase | FAM/BHQ RNA-DNA oligo cleavage fluorescence, 5 h | hit rate 0.32% among 350,000 | activation, % at 20 µM; in the data active means activation above about 50%
DUSP3 inh: blocks human VHR1 dual specificity phosphatase | P51452 | recombinant VHR phosphatase, pNPP absorbance | inhibition, % at 13.3 µM | hit rate 0.52% among 290,000 | AID 1654; in the data active means inhibition above about 50%
Bead autofluor: flagged as autofluorescent in microsphere protease counterscreen; hit rate 3.1% among 360,000; compound autofluorescence counterscreen, microsphere flow cytometry; hits give high values; fluorescence intensity (no concentration beside the values); AID 624483; in the data active means fluorescence intensity above about 16000; inconclusive means no clear call, values can overlap the other calls
BoNT-A LC inh2: BoNT A light chain protease inhibition; inhibition, % at 10 µM; multiplex microsphere protease substrate cleavage, flow cytometry; hit rate 0.17% among 360,000; further: plate controls were buffer without enzyme for full effect and enzyme alone for no effect
BoNT F protease: blocks Botulinum neurotoxin F light chain protease; Multiplex microsphere protease cleavage assay, flow cytometry; inhibition, % at 10 µM; hit rate 0.22% among 360,000; AID 588497; in the data active means inhibition above about 35%, passing the limit was not always enough; inconclusive means no clear call, values can overlap the other calls; further: plate controls were buffer without enzyme for full effect and enzyme alone for no effect
* marks the source's active call; other numbers are inactive results; ? = inconclusive; / = no result given. Unless noted, no stated cut-off is given here; in the data, active means inhibition above about 30%; inconclusive means no clear call, values can overlap the other calls; inactive means below that.

SMILES	Anthrax LF inh2	MazEF act	DUSP3 inh	Bead autofluor	BoNT-A LC inh2	BoNT F protease
COC(=O)[C@@]1(Sc2ccc(C)cc2)CC(=O)N[C@@H]1c1ccc(C(F)(F)F)cc1	1.2	/	/	4449	-0.3	1.7
c1ccc(OCCCCn2cnc3ccccc32)cc1	-10.4	-1.9	-1.0	2853	0.3	-3.4
O=C(CCN1C(=O)/C(=C\c2ccccc2F)SC1=S)N1CCOCC1	3.1	-11.0	/	3103	-0.3	-7.0
COc1cccc(N(CC(=O)NCC2CCCO2)C(=O)CNS(=O)(=O)c2ccccc2)c1 (centres undefined)	-4.6	20.2	27.2	3735	-1.4	-10.0
COC(=O)c1ccccc1NC(=O)CN(C)Cc1ccccc1	-2.4	4.2	37.9	1920	0.1	-2.2
Nc1cc(Cl)ccc1N1CCCCC1	-2.4	4.7	-3.9	4451	-0.5	-4.7
COc1cc2nc(SCc3ccc(Cl)cc3Cl)n(Cc3cccs3)c(=N)c2cc1OC	-3.5	-6.7	16.4	20638*	0.4	-1.0
CCc1c(C)sc(NC(=S)N2CCN(C(=O)C3CCCO3)CC2)c1C(=O)OC (centres undefined)	-42.8	15.2	-9.2	51235*	-161.8	-285.9
COC(=O)C1=C(C)C(c2ccc(OC)cc2)NC(=S)N1 (centres undefined)	2.9	14.6	33.8	9667	0.1	1.9
C/C(=N\NC(=O)COc1ccc(C#N)cc1)c1ccc(N2CCOCC2)cc1	-0.1	-2.5	-3.6	2941	-0.5	2.1
CCCn1c(SCC(=O)N2CCc3ccccc3C2)nc2c1c(=O)n(C)c(=O)n2C	-0.6	-1.6	-5.8	23593*	-1.0	-1.0
Cc1ccc(NS(=O)(=O)c2ccccc2[N+](=O)[O-])cc1C	0.7	1.8	10.8	2328	0.2	5.6
C(=C\CSc1nnnn1-c1ccccc1)/CSc1nnnn1-c1ccccc1	-2.7	-1.0	25.9	20060*	1.4	2.9
C=CCc1ccc(OCCOCCN(C)C)c(OC)c1	-2.2	-0.9	-16.6	3818	-0.3	14.0
CC(C)n1cc(/C=C2/NC(=O)N(c3cccc(Cl)c3)C2=O)c2ccccc21	-2.5	-7.5	17.7	9444	-1.2	-6.8
O=C(NC1CCCCC1)C1CCN(c2nnnn2-c2ccccc2)CC1	3.0	10.3	5.9	8634	2.1	6.8
N#Cc1ccccc1NC(=O)c1ccccc1OCC(=O)NCc1ccco1	-6.9	1.3	-13.3	15419	4.6	3.2
CCN1/C(=C\c2ccc3cc(C)ccc3[n+]2CC)Sc2cc(C)c(C)cc21	-64.0	82.2*	16.0	7412	42.0*	-81.9
O=C(CN1CCN(c2ccccc2F)CC1)c1c[nH]c2ccc(F)cc12	-5.1	6.7	35.0	4256	0.0	0.8
Cc1cc(C(=O)CSc2nc3ccc(Cl)cc3[nH]2)c(C)n1C	-9.2	2.9	17.3	23487*	-2.7	-3.7
COc1ccc(NC(=O)N2CCN(S(C)(=O)=O)CC2)cc1OC	-1.1	4.2	19.4	22966*	-1.2	-2.1
Cc1ccc2cc(C(c3nnnn3CC3CCCO3)N3CCc4ccccc4C3)c(=O)[nH]c2c1 (centres undefined)	1.4	14.3	20.7	22554*	2.1	3.4
C=CCn1cc(/C=C2/NC(=O)NC2=O)c2ccccc21	-9.7	1.1	8.4	4620	-0.4	?
Cc1nnc(SCC(=O)Nc2cccc(C(F)(F)F)c2)n1Cc1ccco1	-1.6	3.1	-5.4	3531	-0.3	-16.7
COc1ccc(/C(O)=C(\C#N)c2nc3ccccc3n2C)cc1OC	1.7	2.1	16.5	21521*	?	5.3
SMILES	Anthrax LF inh2	MazEF act	DUSP3 inh	Bead autofluor	BoNT-A LC inh2	BoNT F protease
Cc1ccc(S(=O)(=O)Nc2ccccc2C(N)=O)cc1	-0.6	8.0	7.2	17497*	-2.0	-11.6
Cc1ccc(-n2c(C)cc(C(=O)COC(=O)C3=NNC(=O)CC3)c2C)cc1	-4.7	-4.2	1.4	3267	-0.7	4.5
Cc1nnc(SCC(=O)N2CCN(c3ccccc3F)CC2)n1C1CC1	0.8	5.9	/	4825	4.1	-6.1
CN1CC(c2ccc(Cl)c(Cl)c2)[C@@]2(COc3ccccc3C2=O)[C@@]12C(=O)Nc1ccccc12 (some centres undefined)	-1.9	-0.7	3.6	20876*	-1.2	-3.7
O=C(CCn1c(=S)[nH]c2ccccc2c1=O)NCCCN1CCOCC1	2.7	0.7	10.5	16076	0.8	1.3
C=CCn1c(N)c(C(=O)NCc2ccco2)sc1=S	-5.9	9.2	13.5	21000*	-1.9	-2.9
O=C(CN1C(=O)NC2(CCCC2)C1=O)Nc1nc(-c2ccc(F)cc2)cs1	4.9	6.4	47.8	10228	-0.9	-6.6
C=CCn1c(C)c(C=C2C(=O)NC(=O)NC2=O)c2ccccc21	-2.7	10.0	-15.7	3438	33.1*	?
O=C1c2cccnc2C(O)N1Cc1ccc(F)cc1 (centres undefined)	-4.7	-8.2	31.3	23014*	0.2	0.8
CNc1nc2c(c(=O)n(C)c(=O)n2C)n1Cc1ccccc1	-0.8	-7.1	21.9	21814*	2.4	2.9
COc1ccc(S(=O)(=O)N2CCC(C(=O)N3CCOCC3)CC2)cc1	1.0	-2.1	8.9	2243	0.1	4.3
CCOC(=O)c1cc(CC)sc1NC(=O)c1ccc(N2CCOCC2)c([N+](=O)[O-])c1	0.1	-1.9	21.3	19127*	3.1	2.8
Cc1nc2ccccc2n1C1CC(=O)N(Cc2ccccc2)C1=O (centres undefined)	-2.9	2.0	26.4	23623*	-1.5	-3.5
Cc1onc(-c2c(Cl)cccc2Cl)c1/C(N)=N/OC(=O)C(C)(C)C	-2.2	21.5	17.9	4416	0.0	-13.8
COCCNc1oc(/C=C/c2cccs2)nc1S(=O)(=O)c1ccccc1	0.4	6.5	/	4032	-0.4	-3.9
O=C1CC(N2CCC(c3nc4ccccc4[nH]3)CC2)C(=O)N1c1ccccc1F (centres undefined)	-2.3	8.5	23.4	2065	0.0	2.7
O=C(Nc1ccccc1Cl)c1cccc(NC(=O)C2C3CC4OC(=O)C2C4C3)c1 (centres undefined)	3.4	9.2	-14.1	23034*	0.6	0.3
Nc1c(C2=NCCO2)nnn1Cc1ccccc1	-8.6	6.7	3.5	17624*	-3.3	-9.3
COc1ccc(CCNC(=O)COC(=O)/C=C/c2ccc3c(c2)OCO3)cc1	3.0	-5.1	/	3796	0.0	-1.7
COc1ccc(CNS(=O)(=O)CCNCc2ccccc2OC)cc1	0.5	6.8	/	3797	0.0	-7.2
O=C(N/N=C/c1ccc(Br)s1)Nc1ccccc1	-0.7	9.2	12.3	4107	-0.5	8.2
O=C(NCc1cccnc1)c1cccc(S(=O)(=O)N2CCOCC2)c1	11.7	-16.5	-2.5	?	2.8	1.1
COc1cc(C2C(C#N)=C(N)Oc3cc(O)ccc32)cc2c1OCO2 (centres undefined)	-2.1	9.8	6.7	3564	0.4	4.2
COc1ccc(N(C)S(=O)(=O)c2c(C)[nH]c(=O)[nH]c2=O)c(OC)c1	-3.2	2.1	6.6	23317*	0.4	-2.1
CCCCOC(=O)C1=C(C)Nc2ncnn2C1c1cc(OC)ccc1OC (centres undefined)	-12.0	6.9	20.0	19006*	7.0	9.5
